# Reference: PubChem BioAssay (NCATS)
# Values joined by “and” are separate entries in the source; they are usually repeats but may differ in a detail not shown here. Equal entries are not always repeated. Records with an inconclusive call do not appear. Where a call stands in place of a potency, no number is given. A number with no mark means an inactive call. Active and inactive are the calls of the source. Unless noted, calls come from the whole dose curve; as a rule, active = well fitted curve in the direction sought with a large enough effect; inconclusive = small, poorly fitted or top-dose-only effect, or another doubt; inactive = no such curve, though single readings can be large; an effect the other way counts as inactive or inconclusive. Where a SMILES comes first, the peptide text is derived from it. [ ]: non-standard residue; d: D form. pGlu = O=C1CC[C@@H](C(=O)O)N1; Thz = O=C(O)[C@@H]1CSCN1
# How the values were obtained:
# [1] = P-glycoprotein substrates identified in KB-8-5-11 adenocarcinoma cell line, qHTS therapeutic library screen (AID 1346987); note: nearly all actives have a fitted effect of over 65% in size; note: potency is the fitted concentration of half-maximal effect; for activity change, negative = cytotoxicity: series mostly up to about 44 µM
# Method in brief: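 P-gp-mediated resistance screen: KB-8-5-11 cells treated 72 h with compounds in dose-response. CellTiter-Glo viability.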
# [2] = P-glycoprotein substrates identified in KB-3-1 adenocarcinoma cell line, qHTS therapeutic library screen (AID 1346986); note: nearly all actives have a fitted effect of over 60% in size
# Method in brief: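 Counter-screen: cherry-picked hits retested in the KB pair and in HEK-293 pcDNA/MDR-19 cells ± tariquidar. Primary screen used 72 h CellTiter-Glo viability in KB-3-1 and KB-8-5-11.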
# [3] = NS1 protein of Zika virus - qHTS assay to identify small molecule inhibitors in human HEK 293 cells (AID 1347053); note: series mostly up to about 46 µM; nearly all actives have a fitted effect of over 55% in size
# Method in brief: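 HEK 293 cells pretreated with compound for 1 h, then infected with ZIKV MR766 (MOI 0.5) for 24 h at 37 C. NS1 detected by TR-FRET with two anti-NS1 antibodies; normalized to uninfected (0%) and infected (100%) wells.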
# [4] = Natriuretic polypeptide receptor (hNpr1) antagonism - Pilot counterscreen GloSensor control cell line (AID 1347045; calls by dose curve; note: potency is the fitted concentration of half-maximal effect; for activity change, negative = inhibition: series mostly up to about 38 µM)
# Method in brief: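 This counterscreen uses HEK293 cells expressing the GIP/pGS-40F cGMP biosensor. Compound-treated cells are challenged with 50 uM sodium nitroprusside, and the luciferase signal is compared before and after stimulation.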
# [5] = molecular target: Atrial natriuretic peptide receptor 1 (Homo sapiens) (UniProt P16066); experiment: Natriuretic polypeptide receptor (hNpr1) antagonism - Pilot screen (AID 1347049; calls by dose curve;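 note: agonist-evoked cGMP luminescence read 20 min after hNppA addition; series mostly up to about 58 µM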)
# Method in brief: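 Readout is cGMP-driven firefly luciferase luminescence in HEK293 cells carrying hNpr1 and a PDE5-domain GloSensor, read before and 20 min after 0.1 nM hNppA stimulation. Cells had 2% substrate reagent for 2 h and test compound for 30 min.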
# [6] = molecular target: Atrial natriuretic peptide receptor 2 (Homo sapiens) (UniProt P20594); experiment: Natriuretic polypeptide receptor (hNpr2) antagonism - Pilot subtype selectivity assay (AID 1347050; calls by dose curve)
# Method in brief: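 Pilot selectivity screen against hNpr2: HEK293 cGMP-sensor cells are treated with LOPAC1280 compounds, then with hNppC peptide at 1 nM final. The cGMP-driven luminescence change over 20 min at room temperature is the read-out.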
# [7] = molecular target: Tyrosine-protein phosphatase non-receptor type substrate 1 (Homo sapiens) + Leukocyte surface antigen CD47 (Homo sapiens) (UniProt P78324+Q08722); experiment: CD47-SIRPalpha protein protein interaction - LANCE assay qHTS validation (AID 1347057; active = well fitted curve in the direction sought with a large enough effect in the signal ratio, with a control signal flat, not every such curve was filed as active; the % refers to the signal ratio; note: series mostly up to about 38 µM)
# Method in brief: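 First, His-tagged CD47 and Eu-labelled anti-His antibody met the compound for 30 min; next, site-specifically biotinylated SIRPalpha was added for 30 min; finally streptavidin-APC was added before reading the TR-FRET ratio.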
# [8] = Identifying Small Molecule Inhibitors of Pancreatic Cancer Stem Cells (Panc1, Adherent) (AID 1259362); conditions: viability; note: potency is the fitted concentration of half-maximal effect
# Method in brief: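 Pre-formed 14-day tumor spheroids or adherent cells dosed and incubated 48 h, 37C, 5% CO2. Viability assessed by CellTiter-Glo.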
# [9] = Identifying Small Molecule Inhibitors of Pancreatic Cancer Stem Cells (SN12C, Spheroid) (AID 1259360)
# Method in brief: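 Spheroids grown 14 days in stem cell media on nonadherent hydrogel before screening; cells attached 4 h, then compound exposure 48 h at 37C, 5% CO2. CellTiter-Glo luminescence normalized to DMSO (no inhibition) and no-cell wells (full inhibition).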
# [10] = Identifying Small Molecule Inhibitors of Pancreatic Cancer Stem Cells (A278, Adherent) (AID 1259361); note: nearly all actives have a fitted effect of over 35% in size
# Method in brief: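 Cytotoxicity read by CellTiter-Glo luminescence after 48 h compound exposure at 37C; percent activity scaled between DMSO-treated cells and cell-free wells. Spheroid formats used cells pre-formed 14 days in stem cell media on hydrogel.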
# Atrial natriuretic peptide receptor 2 (Homo sapiens), sequence (P20594 whole entry, looked up): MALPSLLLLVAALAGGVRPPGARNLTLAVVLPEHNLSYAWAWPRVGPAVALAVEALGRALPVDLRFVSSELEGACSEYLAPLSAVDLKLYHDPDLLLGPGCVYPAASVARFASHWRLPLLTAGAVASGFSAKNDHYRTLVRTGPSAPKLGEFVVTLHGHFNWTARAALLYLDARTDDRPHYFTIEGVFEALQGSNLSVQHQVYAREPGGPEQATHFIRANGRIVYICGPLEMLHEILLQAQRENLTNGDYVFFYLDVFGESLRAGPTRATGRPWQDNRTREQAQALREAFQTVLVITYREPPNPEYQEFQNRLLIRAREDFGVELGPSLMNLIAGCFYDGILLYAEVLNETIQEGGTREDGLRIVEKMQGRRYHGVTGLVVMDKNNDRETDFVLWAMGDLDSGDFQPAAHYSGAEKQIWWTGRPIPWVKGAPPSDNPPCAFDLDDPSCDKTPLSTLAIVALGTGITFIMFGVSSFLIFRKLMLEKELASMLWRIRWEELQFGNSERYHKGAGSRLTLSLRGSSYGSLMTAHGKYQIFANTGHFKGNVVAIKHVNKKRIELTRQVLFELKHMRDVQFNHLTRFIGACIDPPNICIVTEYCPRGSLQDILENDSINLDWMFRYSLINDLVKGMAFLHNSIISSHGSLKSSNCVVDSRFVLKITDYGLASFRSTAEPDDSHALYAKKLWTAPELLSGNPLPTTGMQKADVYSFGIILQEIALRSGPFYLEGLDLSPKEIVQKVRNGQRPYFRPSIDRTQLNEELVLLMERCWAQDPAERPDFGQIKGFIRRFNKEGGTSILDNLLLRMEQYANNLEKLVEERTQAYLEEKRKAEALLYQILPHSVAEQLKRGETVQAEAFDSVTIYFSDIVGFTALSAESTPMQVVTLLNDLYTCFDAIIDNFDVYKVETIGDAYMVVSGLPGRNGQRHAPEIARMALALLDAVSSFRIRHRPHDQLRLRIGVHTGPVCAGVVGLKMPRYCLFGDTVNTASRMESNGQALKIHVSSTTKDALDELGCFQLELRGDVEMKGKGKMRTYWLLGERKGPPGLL
# Tyrosine-protein phosphatase non-receptor type substrate 1 (Homo sapiens) + Leukocyte surface antigen CD47 (Homo sapiens), sequence (P78324 whole entry, looked up): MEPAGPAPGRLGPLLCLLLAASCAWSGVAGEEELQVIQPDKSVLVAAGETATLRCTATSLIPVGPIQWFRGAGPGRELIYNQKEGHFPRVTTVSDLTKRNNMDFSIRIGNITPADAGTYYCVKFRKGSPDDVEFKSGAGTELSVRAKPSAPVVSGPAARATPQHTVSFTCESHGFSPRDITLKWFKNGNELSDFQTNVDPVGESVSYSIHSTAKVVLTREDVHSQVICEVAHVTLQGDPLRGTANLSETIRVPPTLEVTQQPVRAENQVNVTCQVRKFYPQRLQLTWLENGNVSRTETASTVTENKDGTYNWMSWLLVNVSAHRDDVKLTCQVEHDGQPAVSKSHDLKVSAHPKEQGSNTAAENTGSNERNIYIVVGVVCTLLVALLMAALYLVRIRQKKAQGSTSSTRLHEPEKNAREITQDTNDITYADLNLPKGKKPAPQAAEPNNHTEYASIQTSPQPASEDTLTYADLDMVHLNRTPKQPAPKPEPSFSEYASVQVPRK
# Tyrosine-protein phosphatase non-receptor type substrate 1 (Homo sapiens) + Leukocyte surface antigen CD47 (Homo sapiens), sequence (Q08722 whole entry, looked up): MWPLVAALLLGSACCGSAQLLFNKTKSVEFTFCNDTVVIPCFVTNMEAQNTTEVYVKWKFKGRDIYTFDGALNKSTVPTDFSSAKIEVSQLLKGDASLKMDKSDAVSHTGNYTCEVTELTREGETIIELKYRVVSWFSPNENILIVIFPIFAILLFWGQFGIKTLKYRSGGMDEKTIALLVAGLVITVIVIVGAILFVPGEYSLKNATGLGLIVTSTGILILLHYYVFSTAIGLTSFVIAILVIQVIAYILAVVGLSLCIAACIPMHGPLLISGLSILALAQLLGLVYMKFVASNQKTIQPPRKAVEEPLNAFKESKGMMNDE
# Atrial natriuretic peptide receptor 1 (Homo sapiens), sequence (P16066 whole entry, looked up): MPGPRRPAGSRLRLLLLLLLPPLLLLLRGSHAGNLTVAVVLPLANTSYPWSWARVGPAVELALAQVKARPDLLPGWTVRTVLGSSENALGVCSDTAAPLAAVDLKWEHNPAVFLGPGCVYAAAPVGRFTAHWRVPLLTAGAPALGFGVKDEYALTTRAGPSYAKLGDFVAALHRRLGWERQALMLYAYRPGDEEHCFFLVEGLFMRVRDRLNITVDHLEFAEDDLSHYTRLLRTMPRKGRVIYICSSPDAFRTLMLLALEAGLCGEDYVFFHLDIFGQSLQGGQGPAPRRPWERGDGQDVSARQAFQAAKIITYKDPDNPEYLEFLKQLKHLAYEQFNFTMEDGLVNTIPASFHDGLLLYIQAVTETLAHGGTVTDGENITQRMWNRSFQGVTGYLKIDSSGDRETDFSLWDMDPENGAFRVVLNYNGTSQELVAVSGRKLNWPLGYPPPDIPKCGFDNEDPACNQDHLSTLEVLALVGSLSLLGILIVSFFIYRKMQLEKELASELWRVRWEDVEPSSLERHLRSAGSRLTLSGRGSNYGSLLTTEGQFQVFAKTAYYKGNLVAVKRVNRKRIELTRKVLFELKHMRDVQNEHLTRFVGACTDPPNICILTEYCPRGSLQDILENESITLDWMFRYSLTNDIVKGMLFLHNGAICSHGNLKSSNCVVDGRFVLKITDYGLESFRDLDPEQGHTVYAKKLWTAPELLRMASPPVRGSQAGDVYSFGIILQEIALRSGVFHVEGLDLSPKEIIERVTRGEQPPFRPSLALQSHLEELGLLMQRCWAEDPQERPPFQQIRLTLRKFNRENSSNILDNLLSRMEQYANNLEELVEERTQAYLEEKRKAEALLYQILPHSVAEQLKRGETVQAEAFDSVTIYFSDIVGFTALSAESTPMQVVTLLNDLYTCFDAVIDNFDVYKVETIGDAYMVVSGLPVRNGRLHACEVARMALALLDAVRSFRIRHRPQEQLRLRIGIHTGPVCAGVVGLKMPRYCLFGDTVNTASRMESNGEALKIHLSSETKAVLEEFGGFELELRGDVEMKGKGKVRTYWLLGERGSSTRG
smiles,measurement,setting,value
CCCCC[C@H](O)/C=C/[C@@H]1[C@@H](C/C=C\CCCC(=O)O)[C@@H](O)C[C@H]1O,Potency,[1],inactive
CN(C)c1ccc(C(=C2C=CC(=[N+](C)C)C=C2)c2ccccc2)cc1,Potency,[1],23.1 µM (active)
O=C1CC[C@@H](C(=O)N2CSC[C@H]2C(=O)O)N1 ([pGlu]-[Thz]-OH),Potency,[2],inactive
same,Potency,[1],inactive
CC(=O)[C@]1(O)Cc2c(O)c3c(c(O)c2[C@@H](O[C@H]2C[C@H](N)[C@H](O)[C@H](C)O2)C1)C(=O)c1c(O)cccc1C3=O,Potency,[1],5.17 µM (active) and 4.11 µM (active)
C/C(=N\O)c1ccc(OCC(=O)N2CCCCC2)cc1,Potency,[2],inactive
same,Potency,[3],inactive
C=C(Nc1ccc(OCC)cc1)Nc1ccc(OCC)cc1,Potency,[1],inactive
N#C/C(=C\c1ccc(O)c(O)c1)C(=O)NCCCc1ccccc1,Potency,[2],inactive
same,Potency,[1],inactive
same,Potency,[4],inactive
same,Potency,[5],inactive
same,Potency,[6],inactive
CCNc1nc2c(ncn2[C@H]2C[C@H](O)[C@@H](CO)O2)c(=O)[nH]1,Potency,[2],inactive
same,Potency,[1],inactive
same,Potency,[3],inactive
same,Potency,[7],inactive
[O-][n+]1ccccc1SSc1cccc[n+]1[O-],Potency,[1],7.31 µM (active)
CC1(C)S[C@@H]2[C@H](NC(=O)[C@H](NC(=O)N3CCN(S(C)(=O)=O)C3=O)c3ccccc3)C(=O)N2[C@H]1C(=O)O,Potency,[2],inactive
same,Potency,[1],inactive
CN1[C@@H]2CC[C@H]1CC(OC(=O)C(CO)c1ccccc1)C2 (some centres not stated),Potency,[1],inactive
C[C@H](O)[C@H](O)[C@H]1CNc2nc(N)[nH]c(=O)c2N1,Potency,[2],inactive
same,Potency,[1],inactive
COc1cc(/C=C/C(=O)CC(=O)/C=C/c2ccc(O)c(OC)c2)ccc1O,Potency,[1],inactive
C=CCc1cccc(/C=N/NC(=O)CN2CCN(Cc3ccccc3)CC2)c1O,Potency,[8],4.18 µM (active)
CC(=O)SCC(CC(=O)c1ccc(C)cc1)C(=O)O (configuration not stated),Potency,[2],inactive
same,Potency,[1],inactive
same,Potency,[3],inactive
O=C(O)COc1ccc(C(=O)c2cccs2)c(Cl)c1Cl,Potency,[1],inactive
CO/N=C(\C(=O)N[C@@H]1C(=O)N2C(C(=O)O)=C(COC(C)=O)CS[C@H]12)c1csc(N)n1 (stereo in doubt),Potency,[1],inactive
N#C/C(=C\c1ccc(O)c(O)c1)C(=O)NCc1ccccc1,Potency,[2],inactive
same,Potency,[6],inactive
Oc1cc(O)cc(/C=C/c2ccc(O)c(O)c2)c1,Potency,[2],inactive
same,Potency,[4],11.7 µM (active)
same,Potency,[3],inactive
same,Potency,[7],inactive
COC(=O)[C@H]1[C@H]2C[C@@H]3c4[nH]c5cc(OC)ccc5c4CCN3C[C@H]2C[C@@H](OC(=O)/C=C/c2cc(OC)c(OC)c(OC)c2)[C@@H]1OC,Potency,[2],inactive
same,Potency,[1],inactive
O=C(O)CC1CC(c2ccccc2)=NO1 (configuration not stated),Potency,[2],inactive
same,Potency,[1],inactive
same,Potency,[4],inactive
same,Potency,[6],inactive
CC1(C)[C@@H](O)CC[C@]2(C)[C@H]3C(=O)C=C4[C@@H]5C[C@@](C)(C(=O)O)CC[C@]5(C)CC[C@@]4(C)[C@]3(C)CC[C@@H]12,Potency,[2],inactive
same,Potency,[1],inactive
COc1cc(/C=C/C(=O)N2CCN(CC(=O)N3CCCC3)CC2)cc(OC)c1OC,Potency,[2],inactive
same,Potency,[1],inactive
CC(=O)O[C@H]1C[C@@]2(C)[C@@H](C[C@@H](O)[C@H]3[C@@]4(C)CC[C@@H](O)[C@@H](C)[C@@H]4CC[C@@]32C)/C1=C(\CCC=C(C)C)C(=O)O,Potency,[2],inactive
same,Potency,[1],inactive
Cc1onc(-c2c(F)cccc2Cl)c1C(=O)N[C@@H]1C(=O)N2[C@@H]1SC(C)(C)[C@@H]2C(=O)O,Potency,[2],inactive
same,Potency,[1],inactive
CC1(C)[C@@H](O[C@H]2O[C@H](C(=O)O)[C@@H](O)[C@H](O)[C@H]2O[C@@H]2O[C@H](C(=O)O)[C@@H](O)[C@H](O)[C@H]2O)CC[C@]2(C)[C@H]3C(=O)C=C4[C@@H]5C[C@@](C)(C(=O)O)CC[C@]5(C)CC[C@@]4(C)[C@]3(C)CC[C@@H]12,Potency,[2],inactive
same,Potency,[1],inactive
CC1(C)C[C@@H]1C(=O)N/C(=C\CCCCSC[C@H](N)C(=O)O)C(=O)O,Potency,[1],inactive
CCCCCC[C@@H](O)C/C=C\CCCCCCCC(=O)O,Potency,[1],inactive
CN1CC(=O)N/C1=N/C(=O)Nc1cccc(Cl)c1,outcome,[9],inactive
same,outcome,[10],inactive
same,Potency,[1],inactive
same,Potency,[4],inactive
same,Potency,[5],inactive
same,Potency,[6],inactive
same,Potency,[3],inactive
same,Potency,[7],inactive
COc1cc(CNC(=O)CCCC/C=C/C(C)C)ccc1O,Potency,[2],inactive
same,Potency,[1],inactive
O=C(O)Cc1cccc(-c2cc(CCCCCCc3ccc(O[C@H]4O[C@H](CO)[C@@H](O)[C@H](O)[C@@H]4O)c(-c4cccc(CC(=O)O)c4)c3)ccc2O[C@H]2O[C@H](CO)[C@@H](O)[C@H](O)[C@@H]2O)c1,outcome,[2],inactive [at 0.354 µM]
same,"activity change, negative = cytotoxicity",[1],3.65% [at 0.354 µM]
same,"activity change, negative = inhibition",[3],-8.2% [at 0.593 µM]
